# High-throughput results as filed in PubChem.
# In the library only some 2.7% were active in any assay of this set; here they are far more common.
# HSP90 refold inh: blocks HSP90-mediated luciferase refolding in reticulocyte lysate. inhibition, % at 5.6 µM. AID 1789. Rabbit reticulocyte lysate, luciferase refolding luminescence, 3 h. actives 0.91% (n = 290,000);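 active = inhibition above the screen-wide mean plus 3 SD, computed separately per campaign, cut at about 16% in these data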;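 also: 0% = DMSO wells and 100% = 60 µM geldanamycin wells; inhibitors lower the luminescence because luciferase stays unfolded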
# SENP8 block-1: inhibitors of human SENP8 protease; recombinant SENP8, Nedd8 substrate fluorescence; inhibition, % at 20 µM; actives 0.64% (n = 360,000); in the data active = inhibition mostly above about 40%, no sharp cut-off; inactive = mostly below about 27%
# Target sequence (Q96LD8 whole entry, looked up): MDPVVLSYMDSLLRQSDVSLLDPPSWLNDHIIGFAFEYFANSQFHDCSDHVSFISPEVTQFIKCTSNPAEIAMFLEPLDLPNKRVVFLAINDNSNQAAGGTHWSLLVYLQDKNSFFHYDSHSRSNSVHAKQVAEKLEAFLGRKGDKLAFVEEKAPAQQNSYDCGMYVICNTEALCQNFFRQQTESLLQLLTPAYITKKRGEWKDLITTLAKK
# SENP7 block: inhibitors of human SENP7 protease. recombinant SENP7, Z-RLRGG-aminoluciferin luminescence, 40 min. actives 1.5% (n = 330,000). Q9BQF6. inhibition, % at 5 µM;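 active = inhibition above about 50% at the single test dose, limit read from the data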;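 also: plate controls were DMSO with enzyme for no effect and no enzyme buffer wells for full effect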
# SENP6 block: blocks the human protease SENP6; inhibition, % at 10 µM; Recombinant SENP6 catalytic domain, aminoluciferin luminescence; Q9GZR1; actives 1.8% (n = 330,000);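 active = inhibition above about 50% at the single tested dose, limit read from the data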;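 also: plate controls were DMSO wells with enzyme for no effect and DMSO wells lacking enzyme for full effect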
# SENP8 block-2: inhibitors of human SENP8 protease; Q96LD8; purified SENP8, Z-RLRGG-aminoluciferin cleavage, luminescence; inhibition, % at 10 µM; actives 1.2% (n = 330,000); in the data active = inhibition above about 50%
# SENP8 confirm: human SENP8 inhibition, confirmed. shares compounds with SENP7 block. Recombinant SENP8, Z-RLRGG-aminoluciferin luminescence, 60 min. inhibition, % at 12.5 µM. actives 40% (n = 6,200). AID 488912;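 active = mean inhibition across replicates above about 50%, limit read from the data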
# SENP6 confirm: human SENP6 inhibition, confirmed; shares compounds with SENP7 block; recombinant SENP6, Z-RLRGG-aminoluciferin luminescence; inhibition, % at 12.5 µM; actives 58% (n = 6,200); AID 488915
# SENP7 conf: confirmation of human SENP7 protease inhibitors; inhibition, % at 12.5 µM; AID 488917; shares compounds with SENP7 block; recombinant SENP7, Z-RLRGG-aminoluciferin luminescence, 40 min; actives 69% (n = 6,200)
# Casp3 select: selectivity test for SENP inhibitors: human caspase-3 inhibition; shares compounds with SENP7 block; purified caspase-3, Z-DEVD-aminoluciferin luminescence, 60 min; inhibition, % at 12.5 µM; actives 60% (n = 6,200); AID 488918;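 active = mean inhibition above about 50%, limit read from the data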;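 also: plate controls were enzyme with DMSO for no effect and wells without caspase-3 for full effect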
# Target sequence (P42574 28-227 limits assumed): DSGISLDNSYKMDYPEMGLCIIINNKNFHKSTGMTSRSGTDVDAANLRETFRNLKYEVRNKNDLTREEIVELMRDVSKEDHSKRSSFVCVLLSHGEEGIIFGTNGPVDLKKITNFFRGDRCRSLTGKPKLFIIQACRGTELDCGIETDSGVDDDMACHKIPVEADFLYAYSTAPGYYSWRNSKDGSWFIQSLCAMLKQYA
# Luc interf: counter-screen for SENP inhibitors: luminescence interference. inhibition, % at 12.5 µM. AID 488919. shares compounds with SENP7 block. actives 39% (n = 6,200). Pre-incubated SENP8/Z-RLRGG-aminoluciferin, luciferase luminescence interference;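 active = mean inhibition above about 50% when retested at one dose, limit read from the data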;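 also: plate controls were DMSO wells with completed reaction for no effect and substrate without enzyme for full effect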
# Numbers without * were called inactive; i = inactive; x = not tested or not shown.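 The calls were made as follows, unless noted: active = mean inhibition above about 50% in the one-dose retest (limit read from the data); inactive = the rest.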
SMILES,HSP90 refold inh,SENP8 block-1,SENP7 block,SENP6 block,SENP8 block-2,SENP8 confirm,SENP6 confirm,SENP7 conf,Casp3 select,Luc interf
Cc1ccc2nc(-c3ccc(Br)o3)oc(=O)c2c1,4,-194,11,15,6,x,x,x,x,x
NC(=O)C(F)(F)C12OC3C4C5CC(C6C5C3C61)C42 (configuration not stated),-1,5,7,0,-5,x,x,x,x,x
CC1=C(O)c2ccccc2C(=O)C1=O,x,1,x,x,x,x,x,x,x,x
Nc1ccc(O)c2c(=O)cc(-c3ccccc3Cl)oc12,-1,16,36,60*,53*,-6,2,17,11,8
Cc1ccc(Cn2ncc3c(N4CCOCC4)ncnc32)cc1,2,16,2,-3,5,x,x,x,x,x
Oc1cccc2c(NC(=S)Nc3ccc(OC(F)F)cc3)cccc12,1,-190,49,94*,80*,-4,15,2,5,15
CCOc1ccc(C(=O)Nc2ccccc2-c2ccccc2)cc1Cl,2,6,6,-4,7,x,x,x,x,x
CCn1c(=O)n(-c2ccc(Cl)cc2)c(=O)c2c3c(sc21)COC(C)(C)C3,-6,26,7,5,-3,x,x,x,x,x
COc1ccc(/C(N)=N/OC(=O)c2cccs2)cc1OC,-3,2,-3,-8,-1,x,x,x,x,x
COc1ccc(CNc2ccc(C)c(C)c2)c(OC)c1OC,-1,12,3,-3,-1,x,x,x,x,x
COc1cccc(C(=O)Nc2ccc3c(c2)OCO3)c1OC,2,16,37,55*,33,27,25,73*,73*,54*
c1ccc2c(c1)cnc1ccccc12,7,13,14,-7,-11,x,x,x,x,x
O=C(Nc1ccc(N2CCN(C(=O)c3ccc(Cl)cc3)CC2)cc1)c1ccc2c(c1)OCCO2,3,8,0,-11,-9,x,x,x,x,x
Cc1cc(NC2CCCCC2)nc(N2CCOCC2)n1,-1,3,-4,-19,-7,x,x,x,x,x
CS(=O)(=O)c1ccc(NC(=O)c2ccccc2-n2cnnn2)cc1,x,-2,1,-5,12,x,x,x,x,x
Cc1cc(C(=O)COc2cccc([N+](=O)[O-])c2)c(C)n1C1CC1,x,17,21,58*,34,67*,63*,89*,66*,36
N/C(=N\OC(=O)c1cccc2ccccc12)c1cccc([N+](=O)[O-])c1,-3,12,5,6,-4,x,x,x,x,x
O=C(/C=C/c1c(F)cccc1Cl)Nc1ccncc1,2,7,62*,65*,33,-5,1,44,17,27
Cc1ccc(NC(=O)c2sc3ccccc3c2Cl)nc1,-6,4,93*,72*,63*,3,2,0,8,-2
CCNc1ccc([N+](=O)[O-])cc1,1,3,4,-10,-3,x,x,x,x,x
CCOC(=O)c1csc(Nc2nc3ccc(F)cc3s2)n1,1,-5,3,58*,-18,1,-2,12,6,2
Cn1c(-c2ccc(Br)o2)nc2ccccc21,-1,4,99*,97*,95*,0,98*,103*,98*,95*
O=C(Nc1ccc([N+](=O)[O-])cc1Cl)c1cccc([N+](=O)[O-])c1,x,15,x,x,x,x,x,x,x,x
CN(C)/C=N/C(=S)Nc1cc(Cl)cc(Cl)c1,0,5,6,5,-2,x,x,x,x,x
CCCCOc1ccc(C(=O)NNC(=O)C2C3C=CC(C3)C2C(=O)O)cc1 (configuration not stated),-5,2,0,-14,-3,x,x,x,x,x
SMILES,HSP90 refold inh,SENP8 block-1,SENP7 block,SENP6 block,SENP8 block-2,SENP8 confirm,SENP6 confirm,SENP7 conf,Casp3 select,Luc interf
Cn1c(N=Nc2ccccc2)nc2ccccc21,42*,66*,101*,-4,97*,-16,99*,103*,94*,97*
CN(C)S(=O)(=O)c1ccc(C(=O)NCc2ccco2)cc1,2,13,-9,-1,-4,x,x,x,x,x
O=C(O)c1cccc(NC2=C(N3CCOCC3)C(=O)c3ccccc3C2=O)c1,0,59*,42,75*,57*,69*,81*,60*,64*,5
Oc1[nH]c2ccccc2c1N=Nc1nc2ccccc2s1,-5,29,89*,72*,55*,40,32,51*,36,43
Cc1cc(C)nc(N(C#N)Cc2ccccc2C)n1,-1,25,96*,-9,0,-7,0,-3,-2,-2
O=S(=O)(c1ccccc1)c1ccc(N2CCCCCC2)cc1,4,-281,2,-5,-3,x,x,x,x,x
COc1cccc2c1C(=O)O/C2=C/c1ccc2c(c1)OCO2,0,i,98*,19,88*,22,19,22,74*,-11
CCOc1cc(C2NN=C(c3ccccc3)S2)ccc1OCc1ccc(F)cc1 (configuration not stated),-1,-334,-12,83*,50*,6,72*,94*,75*,70*
COc1cc([N+](=O)[O-])cc(/C=N/NC(=O)C(C)Nc2cccc3ccccc23)c1O (configuration not stated),6,-66,12,68*,46,-4,-1,-6,4,4
Oc1ccccc1-c1cc(-c2ccccc2)no1,-1,-44,96*,84*,86*,87*,88*,101*,84*,64*
C/C(=N\NC(=O)c1cc(C)[nH]n1)c1cccs1,0,4,19,17,1,x,x,x,x,x
COc1cc(CNn2nnnc2N)cc(Br)c1OCc1c(Cl)cccc1Cl,1,14,-1,3,-1,x,x,x,x,x
CCOc1ccc(N/C=C/C(=O)c2ccccc2)c([N+](=O)[O-])c1,15,34,101*,98*,97*,94*,95*,80*,97*,13
CCOC(=O)c1sc(Nc2ccccc2Cl)nc1C,-1,-106,42,63*,28,45,44,73*,35,40
